For 36 targets, log2 fold change results are on record in the supplement of paper PMC10849652.

The full data set covers some 7,900 targets. This sample favours those with a hit. About 0.6% of all pairs of compound and target were hits.

UniProt Q14680, sequence (Q14680 whole entry, looked up): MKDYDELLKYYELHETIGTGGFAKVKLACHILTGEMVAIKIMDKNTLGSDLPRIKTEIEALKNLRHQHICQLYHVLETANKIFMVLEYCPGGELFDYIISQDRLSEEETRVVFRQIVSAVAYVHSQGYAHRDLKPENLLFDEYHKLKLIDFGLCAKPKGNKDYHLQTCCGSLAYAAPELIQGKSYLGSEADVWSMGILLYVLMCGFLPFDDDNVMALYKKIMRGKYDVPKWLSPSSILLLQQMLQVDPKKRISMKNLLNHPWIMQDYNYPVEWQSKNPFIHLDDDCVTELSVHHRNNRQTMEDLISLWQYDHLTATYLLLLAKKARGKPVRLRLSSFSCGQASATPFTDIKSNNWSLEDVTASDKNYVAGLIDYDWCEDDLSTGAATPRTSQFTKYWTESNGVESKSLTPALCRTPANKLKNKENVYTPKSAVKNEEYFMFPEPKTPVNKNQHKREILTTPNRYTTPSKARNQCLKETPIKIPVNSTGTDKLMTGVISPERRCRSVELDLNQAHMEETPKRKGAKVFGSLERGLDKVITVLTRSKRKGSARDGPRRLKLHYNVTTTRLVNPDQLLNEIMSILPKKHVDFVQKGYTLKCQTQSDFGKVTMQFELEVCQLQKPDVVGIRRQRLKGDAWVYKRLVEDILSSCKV
UniProt P13473, sequence (P13473 whole entry, looked up): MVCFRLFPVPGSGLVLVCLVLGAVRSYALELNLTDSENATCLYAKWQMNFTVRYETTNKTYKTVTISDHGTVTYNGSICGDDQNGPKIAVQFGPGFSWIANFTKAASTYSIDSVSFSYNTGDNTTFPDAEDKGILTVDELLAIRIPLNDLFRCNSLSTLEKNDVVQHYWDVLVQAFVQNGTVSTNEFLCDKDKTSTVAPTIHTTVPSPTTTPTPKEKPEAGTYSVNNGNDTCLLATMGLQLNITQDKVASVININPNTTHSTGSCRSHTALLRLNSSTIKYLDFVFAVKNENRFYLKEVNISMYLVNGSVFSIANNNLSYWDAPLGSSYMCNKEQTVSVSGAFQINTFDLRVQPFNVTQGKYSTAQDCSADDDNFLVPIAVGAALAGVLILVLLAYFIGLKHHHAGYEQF
UniProt P55082, sequence (P55082 whole entry, looked up): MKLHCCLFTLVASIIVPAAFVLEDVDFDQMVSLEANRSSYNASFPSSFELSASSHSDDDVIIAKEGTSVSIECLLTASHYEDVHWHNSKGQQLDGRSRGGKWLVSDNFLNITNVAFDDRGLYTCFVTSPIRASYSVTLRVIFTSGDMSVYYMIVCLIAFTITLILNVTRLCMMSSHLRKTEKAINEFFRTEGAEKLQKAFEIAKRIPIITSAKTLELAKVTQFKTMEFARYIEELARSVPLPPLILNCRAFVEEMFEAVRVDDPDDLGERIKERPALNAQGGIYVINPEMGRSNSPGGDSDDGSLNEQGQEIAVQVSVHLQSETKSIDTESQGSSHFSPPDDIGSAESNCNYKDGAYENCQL
UniProt Q9BQD3, sequence (Q9BQD3 whole entry, looked up): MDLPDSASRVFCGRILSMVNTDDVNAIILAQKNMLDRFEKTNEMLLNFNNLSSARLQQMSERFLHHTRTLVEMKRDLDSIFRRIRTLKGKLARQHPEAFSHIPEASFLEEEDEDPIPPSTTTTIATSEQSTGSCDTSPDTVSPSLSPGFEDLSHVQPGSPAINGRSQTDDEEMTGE
UniProt Q8NHS3, sequence (Q8NHS3 whole entry, looked up): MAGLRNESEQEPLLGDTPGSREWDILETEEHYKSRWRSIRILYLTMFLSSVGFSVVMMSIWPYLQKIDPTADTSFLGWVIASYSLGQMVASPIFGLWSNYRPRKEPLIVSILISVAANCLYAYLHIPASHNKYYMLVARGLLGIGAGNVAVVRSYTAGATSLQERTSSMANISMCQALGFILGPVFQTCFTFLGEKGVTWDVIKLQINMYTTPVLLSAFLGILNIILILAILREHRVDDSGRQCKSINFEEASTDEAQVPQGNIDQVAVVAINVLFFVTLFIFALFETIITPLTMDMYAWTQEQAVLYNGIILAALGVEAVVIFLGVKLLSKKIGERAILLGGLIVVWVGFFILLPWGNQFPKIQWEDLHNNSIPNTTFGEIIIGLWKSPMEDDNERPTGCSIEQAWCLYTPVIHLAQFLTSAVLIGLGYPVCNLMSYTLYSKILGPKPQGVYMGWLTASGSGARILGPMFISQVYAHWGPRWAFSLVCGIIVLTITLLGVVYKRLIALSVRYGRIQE
UniProt P43361, sequence (P43361 whole entry, looked up): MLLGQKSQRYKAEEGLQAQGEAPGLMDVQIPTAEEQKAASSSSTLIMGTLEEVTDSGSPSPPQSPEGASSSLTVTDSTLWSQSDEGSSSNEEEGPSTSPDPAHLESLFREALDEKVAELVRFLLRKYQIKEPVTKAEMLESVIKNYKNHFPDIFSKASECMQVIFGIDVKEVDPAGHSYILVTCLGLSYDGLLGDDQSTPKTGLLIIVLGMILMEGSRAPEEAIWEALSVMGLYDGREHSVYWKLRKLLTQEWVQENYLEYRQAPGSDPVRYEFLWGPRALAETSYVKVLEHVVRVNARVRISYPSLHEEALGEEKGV
UniProt A4D2B0, sequence (A4D2B0 whole entry, looked up): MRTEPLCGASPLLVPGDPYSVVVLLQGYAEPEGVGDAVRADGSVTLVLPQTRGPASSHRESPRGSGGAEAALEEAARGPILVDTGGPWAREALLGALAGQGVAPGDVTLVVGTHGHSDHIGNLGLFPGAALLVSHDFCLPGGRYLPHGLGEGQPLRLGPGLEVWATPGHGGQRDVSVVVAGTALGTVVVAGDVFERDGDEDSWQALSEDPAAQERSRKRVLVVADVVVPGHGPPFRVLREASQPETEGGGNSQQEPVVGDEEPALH
UniProt O00214, sequence (O00214 whole entry, looked up): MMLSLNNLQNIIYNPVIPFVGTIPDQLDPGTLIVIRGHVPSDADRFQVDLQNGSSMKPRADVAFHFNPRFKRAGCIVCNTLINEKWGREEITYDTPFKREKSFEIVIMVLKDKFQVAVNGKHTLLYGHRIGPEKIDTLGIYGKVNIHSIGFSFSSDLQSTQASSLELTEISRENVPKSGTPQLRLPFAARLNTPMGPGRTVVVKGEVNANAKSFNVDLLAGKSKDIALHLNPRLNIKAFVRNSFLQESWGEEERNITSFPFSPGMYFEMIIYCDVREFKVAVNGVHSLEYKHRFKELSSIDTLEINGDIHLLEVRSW
UniProt P24592, sequence (P24592 whole entry, looked up): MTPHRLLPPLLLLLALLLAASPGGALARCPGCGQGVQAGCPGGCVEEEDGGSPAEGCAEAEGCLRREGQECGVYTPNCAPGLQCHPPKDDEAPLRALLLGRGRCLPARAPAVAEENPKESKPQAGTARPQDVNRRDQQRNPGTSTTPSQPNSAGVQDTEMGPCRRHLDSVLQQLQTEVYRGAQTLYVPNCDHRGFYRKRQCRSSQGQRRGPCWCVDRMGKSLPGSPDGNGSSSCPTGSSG
UniProt Q8TDD5, sequence (Q8TDD5 whole entry, looked up): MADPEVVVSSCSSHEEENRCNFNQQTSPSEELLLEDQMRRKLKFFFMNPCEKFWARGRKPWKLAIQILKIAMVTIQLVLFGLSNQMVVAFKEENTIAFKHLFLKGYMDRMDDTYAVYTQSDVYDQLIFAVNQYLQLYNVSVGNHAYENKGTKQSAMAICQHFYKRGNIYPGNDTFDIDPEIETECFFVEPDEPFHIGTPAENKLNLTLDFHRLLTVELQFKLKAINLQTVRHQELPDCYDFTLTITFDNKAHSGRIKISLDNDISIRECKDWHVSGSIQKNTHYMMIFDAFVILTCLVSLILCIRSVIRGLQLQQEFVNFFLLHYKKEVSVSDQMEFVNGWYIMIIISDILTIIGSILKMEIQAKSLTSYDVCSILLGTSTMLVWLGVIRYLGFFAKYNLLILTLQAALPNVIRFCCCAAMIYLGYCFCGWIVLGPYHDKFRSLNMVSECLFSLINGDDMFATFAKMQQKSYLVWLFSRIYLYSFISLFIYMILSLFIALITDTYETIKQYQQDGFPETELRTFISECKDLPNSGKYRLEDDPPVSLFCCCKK
UniProt O15243, sequence (O15243 whole entry, looked up): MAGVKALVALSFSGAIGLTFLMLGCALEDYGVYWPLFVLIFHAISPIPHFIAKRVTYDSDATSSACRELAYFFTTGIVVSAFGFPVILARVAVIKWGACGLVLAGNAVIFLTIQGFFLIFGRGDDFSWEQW
UniProt Q6NUT3, sequence (Q6NUT3 whole entry, looked up): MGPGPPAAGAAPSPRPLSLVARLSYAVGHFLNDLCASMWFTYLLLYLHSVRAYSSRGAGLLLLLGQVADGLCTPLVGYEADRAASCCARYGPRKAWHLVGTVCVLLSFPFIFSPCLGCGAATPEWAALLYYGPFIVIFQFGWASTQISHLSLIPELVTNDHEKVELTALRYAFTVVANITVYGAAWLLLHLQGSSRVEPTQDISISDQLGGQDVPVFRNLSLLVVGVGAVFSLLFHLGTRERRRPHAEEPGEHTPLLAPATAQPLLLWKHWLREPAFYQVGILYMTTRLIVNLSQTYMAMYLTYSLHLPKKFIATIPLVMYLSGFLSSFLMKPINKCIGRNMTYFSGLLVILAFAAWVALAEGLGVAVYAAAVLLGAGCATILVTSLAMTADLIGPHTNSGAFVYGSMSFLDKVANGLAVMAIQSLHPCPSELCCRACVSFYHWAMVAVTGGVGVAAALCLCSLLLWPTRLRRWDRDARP
UniProt Q86VI4, sequence (Q86VI4 whole entry, looked up): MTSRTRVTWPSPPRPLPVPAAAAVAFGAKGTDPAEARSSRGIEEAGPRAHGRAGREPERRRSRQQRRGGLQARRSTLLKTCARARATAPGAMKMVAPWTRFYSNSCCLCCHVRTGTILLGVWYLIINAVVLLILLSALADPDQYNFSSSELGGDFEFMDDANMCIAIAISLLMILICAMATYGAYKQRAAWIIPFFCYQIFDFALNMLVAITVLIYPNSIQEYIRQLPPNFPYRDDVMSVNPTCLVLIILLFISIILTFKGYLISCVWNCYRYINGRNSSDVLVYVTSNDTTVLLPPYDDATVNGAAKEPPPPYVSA
UniProt Q52LA3, sequence (Q52LA3 whole entry, looked up): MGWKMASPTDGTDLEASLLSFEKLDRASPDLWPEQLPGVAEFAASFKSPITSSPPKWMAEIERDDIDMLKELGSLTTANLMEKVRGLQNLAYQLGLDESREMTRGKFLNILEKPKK

Compound in one experiment: CN(C)CC(=O)Nc1ccc2[nH]c(=O)c3ccccc3c2c1
The experiment is described as follows: log2 fold change, soluble protein after heating vs DMSO (PISA); higher = thermal stabilisation; K562 cells, 10 uM, 30 min; active = over 0.2 and 3.5 SD of the protein, either way, in both replicates (recomputed). In a few lines: (§1)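 Quantification of soluble protein used TMTpro 16plex LC-MS/MS, with channel sums equalised. Samples were the supernatant after 21,000xg for 90 min of pooled aliquots from K562 cells (2×10^6 cells/mL) treated with 10 μM compound for 30 min, heated for 3 min over 48°C-58°C, and extracted in PBS with 0.5% NP-40 at 4°C. Values, from duplicates, describe thermal stability against control samples on a log2 fold-change scale.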
Consider KXD1 (UniProt Q9BQD3), for which the log2 fold change was 0.062 (inactive).

Turning to ITPRID2 (UniProt P28290), the log2 fold change is -0.106 (inactive).

In the case of KIF1B isoform 3 (UniProt O60333), the log2 fold change was -0.032 (inactive).

For the target MAGED1 isoform 2 (UniProt Q9Y5V3), the log2 fold change was 0.012 (inactive).

With MAP4K4 isoform 6 (UniProt O95819), the log2 fold change was -0.083 (inactive).

In the case of LGALS8 isoform 2 (UniProt O00214), the log2 fold change is 0.067 (inactive).

For MBLAC1 (UniProt A4D2B0), the log2 fold change is 0.105 (inactive).

For IGFBP6 (UniProt P24592), the log2 fold change was -0.186 (inactive).

On to MFAP3 (UniProt P55082), for which the log2 fold change was -0.118 (inactive).

Regarding LAMP2 isoform 2 (UniProt P13473), the log2 fold change is 0.012 (inactive).

For MAGEA8 (UniProt P43361), the log2 fold change is -0.003 (inactive).

LSR (UniProt M0QZL9): the log2 fold change was -0.125 (inactive).

Regarding MFSD8 (UniProt Q8NHS3), the log2 fold change is -0.061 (inactive).

Compound in a further experiment: CN(CCOC1=CC=C(C=C1)C[C@H]2C(=O)NC(=O)S2)C3=CC=CC=N3 (racemic) [rosiglitazone]
The description is as above. In a few lines: as §1
Regarding KXD1 (UniProt Q9BQD3), the log2 fold change was 0.047 (inactive).

Turning to MARCHF3 (UniProt Q86UD3), the log2 fold change is 0.093 (inactive).

Turning to LDLRAP1 (UniProt Q5SW96), the log2 fold change is -0.023 (inactive).

In the case of LOX (UniProt P28300), the log2 fold change is 0.072 (inactive).

Turning to LGALS8 isoform 2 (UniProt O00214), the log2 fold change was -0.263 (inactive).

With MBLAC1 (UniProt A4D2B0), the log2 fold change was -0.024 (inactive).

As to MFAP3 (UniProt P55082), the log2 fold change is 0.046 (inactive).

Take LAPTM4B (UniProt Q86VI4): the log2 fold change is -0.024 (inactive).

Consider MAP4K2 (UniProt Q12851), for which the log2 fold change is 0.066 (inactive).

Turning to LAMP2 isoform 2 (UniProt P13473), the log2 fold change was -0.035 (inactive).

Turning to IPP (UniProt Q9Y573), the log2 fold change was -0.24 (inactive).

For the target MAGEA8 (UniProt P43361), the log2 fold change was 0.036 (inactive).

Consider MFSD8 (UniProt Q8NHS3), for which the log2 fold change was -0.139 (inactive).

Consider ILF3 (UniProt Q12906), for which the log2 fold change is -0.082 (inactive).

Regarding MELK (UniProt Q14680), the log2 fold change is -0.003 (inactive).

On to MCOLN3 (UniProt Q8TDD5), for which the log2 fold change was 0.128 (inactive).

With MGRN1 isoform 2 (UniProt O60291), the log2 fold change is 0.014 (inactive).

Compound in another experiment: CN1C2=C(C3=C1C(=O)N(N=C3)CC4=CC(=CC=C4)N)SC(=C2)S(=O)C
The description is as above. In a few lines: as §1
As to KXD1 (UniProt Q9BQD3), the log2 fold change is 0.011 (inactive).

MAP2K5 (UniProt Q13163): the log2 fold change is 0.457 (inactive).

For the target LSR isoform 3 (UniProt Q86X29), the log2 fold change is 0.047 (inactive).

For LRRFIP1 isoform 4 (UniProt Q32MZ4), the log2 fold change was 0.105 (inactive).

As to LRRCC1 (UniProt Q9C099), the log2 fold change was 0.281 (inactive).

As to IKZF1 (UniProt R9R4D9), the log2 fold change was 0.229 (inactive).

On to MAGED1 isoform 2 (UniProt Q9Y5V3), for which the log2 fold change was 0.399 (inactive).

Regarding MAP4K4 isoform 6 (UniProt O95819), the log2 fold change is 0.261 (inactive).

Turning to LIN52 (UniProt Q52LA3), the log2 fold change was 0.003 (inactive).

In the case of LGALS8 isoform 2 (UniProt O00214), the log2 fold change was 0.328 (inactive).

On to MBLAC1 (UniProt A4D2B0), for which the log2 fold change was -0.021 (inactive).

IGFBP6 (UniProt P24592): the log2 fold change was 0.107 (inactive).

For MFAP3 (UniProt P55082), the log2 fold change is -0.008 (inactive).

LEPROT (UniProt O15243): the log2 fold change is 0.117 (inactive).

On to LAMP2 isoform 2 (UniProt P13473), for which the log2 fold change was -0.112 (inactive).

Regarding MFSD12 isoform 3 (UniProt Q6NUT3), the log2 fold change was 0.075 (inactive).

For MAGEA8 (UniProt P43361), the log2 fold change is 0.038 (inactive).

Consider MED29 (UniProt Q9NX70), for which the log2 fold change was -0.056 (inactive).

Consider MFSD8 (UniProt Q8NHS3), for which the log2 fold change is 0.046 (inactive).

With MELK (UniProt Q14680), the log2 fold change was 0.034 (inactive).

Compound in a further experiment: CN1CCC(CNc2ccc3ncc(-c4cccc(OC(F)(F)F)c4)n3n2)CC1
The description is as above. In a few lines:
as §1
Regarding KXD1 (UniProt Q9BQD3), the log2 fold change is -0.096 (inactive).

In the case of MAPK11 (UniProt Q15759), the log2 fold change is -0.263 (inactive).

LRRFIP1 isoform 4 (UniProt Q32MZ4): the log2 fold change was 0.349 (inactive).

Regarding IKZF1 (UniProt R9R4D9), the log2 fold change is 0.05 (inactive).

LGALS8 isoform 2 (UniProt O00214): the log2 fold change is 0.93 (active).

On to MBLAC1 (UniProt A4D2B0), for which the log2 fold change is 0.063 (inactive).

With KIZ (UniProt Q2M2Z5), the log2 fold change is -0.399 (inactive).

As for LAPTM4B (UniProt Q86VI4), the log2 fold change is 0.968 (active).

Consider LEPROT (UniProt O15243), for which the log2 fold change was -0.03 (inactive).

Regarding LAMP2 isoform 2 (UniProt P13473), the log2 fold change is -0.485 (active).

Consider MFSD12 isoform 3 (UniProt Q6NUT3), for which the log2 fold change is -0.305 (inactive).

Consider MAPK7 (UniProt Q13164), for which the log2 fold change was -0.125 (inactive).

Take MAGEA8 (UniProt P43361): the log2 fold change is -0.07 (inactive).

As to KMT5A (UniProt Q9NQR1), the log2 fold change was -0.2 (inactive).

On to MFSD8 (UniProt Q8NHS3), for which the log2 fold change is 0.127 (inactive).

Regarding MELK (UniProt Q14680), the log2 fold change is -0.426 (inactive).

For MCOLN3 (UniProt Q8TDD5), the log2 fold change was -0.084 (inactive).

With MGRN1 isoform 2 (UniProt O60291), the log2 fold change is -0.07 (inactive).
